This is an account of results in PubChem BioAssay.

Active and inactive are the calls of the source.

The nature of assay [1]: binders of probe aFSTL3 on microarray, primary screen, stem cell growth factor project, biochemical, small-molecule microarray, fluorescence 635/667 (AID 1064).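 Further: measures binding of the biotinylated anti-FSTL3 antibody to printed compounds.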 The conditions noted are these: higher = more signal.
Assay [2] in a line: binders from COS7 lysate, DM2A8 probe, primary screen, torsin A project, cell lysate, small-molecule microarray, fluorescence 635/667 (AID 1065). The conditions noted are these: higher = more signal, COS7 lysate expressing mutant human TOR1A.
Assay [3] is described as follows: binders of probe aFGF2 on microarray, primary screen, stem cell growth factor project, biochemical, small-molecule microarray, fluorescence 635/667 (AID 1067).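 Further: measures binding of biotinylated aFGF2 protein to printed compounds on slides; z-score merges feature fluorescence and signal-to-noise across triplicate slides.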 Particulars: higher = more signal.
Assay [4] is described as follows: binders of probe aFGF10 on microarray, primary screen, stem cell growth factor project, biochemical, small-molecule microarray, fluorescence 635/667 (AID 1071).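 Further: score merges 667 nm spot intensity and signal to noise from triplicate slides.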 Particulars: higher = more signal.
The target of assay [5] is Neurogenic locus notch homolog protein 2 (Homo sapiens) (UniProt Q04721). Description: Notch2 binders on small-molecule microarrays, primary screen, biochemical, small-molecule microarray, 635 nm fluorescence, stem cell growth factors (AID 1073). Particulars: Notch2 binding, higher = more signal.
The target in assay [6] is Pro-neuregulin-1, membrane-bound isoform (Homo sapiens) (UniProt Q02297). The assay can be described thus: NRG1 binders on small-molecule microarrays, primary screen, psychiatric disease protein project, biochemical, small-molecule microarray, fluorescence 635/667 (AID 1075).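 Further: score combines 667 nm spot fluorescence with signal to noise.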 Particulars: NRG1 binding, 635 nm fluorescence, higher = more signal.
Assay [7] deals with Neuregulin-1 EGF-like domain. Description: binders of neuregulin-1 EGF-like domain, primary screen, biochemical, small-molecule microarray, 635 nm fluorescence (AID 1081).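 Further: binding of the protein to compounds printed on small-molecule microarray slides.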 The conditions noted are these: small-molecule microarray binding, higher = more signal.
A short description of assay [8]: FRG1 promoter luciferase signal modulators, primary screen, FRG1 inhibition for FSHD, cell-based, C2C12 myotubes, firefly/Renilla luciferase, luminescence (AID 1084). The conditions noted are these: higher = more signal, called active from +8 up or from −8 down.
Assay [9] can be described thus: binders of probe aFST on microarray, primary screen, stem cell growth factor project, biochemical, small-molecule microarray, fluorescence 635/667 (AID 1086).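 Further: score merges 667 nm fluorescence with signal-to-noise of each printed compound spot.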 Particulars: higher = more signal.
Assay [10] is described as follows: binders of probe aHhip on microarray, primary screen, stem cell growth factor project, biochemical, small-molecule microarray, fluorescence 635/667 (AID 1087).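 Further: score merges spot fluorescence at 667nm with spot signal to noise ratio.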 Particulars: higher = more signal.
Assay [11] concerns PRMT1 (protein arginine N-methyltransferase 1). Description: PRMT1 binders on small-molecule microarrays, primary screen, biochemical, small-molecule microarray, 635 nm fluorescence (AID 1088).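 Further: binding of Prmt1 protein to compounds spotted on small-molecule microarray slides.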 Particulars: small-molecule microarray binding, higher = more signal.
A short description of assay [12]: yeast growth modulation, basal conditions, primary screen, YJM789 clinical isolate, OD600, 24 h (AID 1089).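 Further: growth of clinical yeast isolate S. cerevisiae YJM 789 seeded 1000 cells per well; test concentration not given here.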 The conditions noted are these: S. cerevisiae YJM789 growth, higher = more signal, called active from +8 up or from −8 down.
Assay [13] in a line: fission yeast growth modulation, primary screen, strain 972, OD600, 24 h, no modulator (AID 1090).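 Further: basal condition with compound alone and no growth modifier present; test concentration not given here.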 Particulars: S. pombe 972 growth, higher = more signal, called active from +8 up or from −8 down.
Assay [14] is described as follows: S. cerevisiae growth modulation with rapamycin, primary screen, strain BY4716, OD600, 96 h (AID 1091). Further: test concentration not given here. Particulars: higher = more signal, called active from +8 up or from −8 down.
Assay [15] has as its target Torsin-1A-interacting protein 2 (Homo sapiens) (UniProt Q8NFQ8). The assay can be described thus: LULL1 binders on small-molecule microarray, primary screen, cell lysate, human LULL1 lysate, 635/667 nm fluorescence (AID 1092).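 Further: probe is lysate of COS7 cells overexpressing human LULL1; score merges per-feature 667 nm fluorescence with signal-to-noise.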 Particulars: hLULL1 lysate binding, 635 nm fluorescence, higher = more signal.
The nature of assay [16]: E. coli growth modulation, two-sided OD650, primary screen, E. coli filamentation project, strain DRC41, 24 h (AID 1093).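 Further: MC1000 strain lacking acrAB efflux and sulA so SOS filamentation is blocked; test concentration not given here.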 Particulars: OD650, 24 h, higher = more signal, called active from +8 up or from −8 down.
Assay [17] is described as follows: small-molecule microarray binders of probe aLefty2, primary screen, biochemical, biotinylated probe, 635/667 nm fluorescence (AID 1094).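 Further: score merges spot fluorescence near 667 nm with spot signal-to-noise ratio.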 Particulars: higher = more signal.
The subject of assay [18] is Noggin (protein binding on small-molecule microarray). Description: Noggin binders on small-molecule microarray, primary screen, biochemical, 635/667 nm fluorescence (AID 1095).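 Further: score merges 667 nm feature fluorescence with signal to noise over triplicate slides.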 The conditions noted are these: 635 nm fluorescence, higher = more signal.
Assay [19] concerns the target Neurogenic locus notch homolog protein 3 (Homo sapiens) (UniProt Q9UM47). The assay can be described thus: NOTCH3 binders on small-molecule microarray, primary screen, biochemical, 635/667 nm fluorescence (AID 1096). Particulars: NOTCH3 binding, 635 nm fluorescence, higher = more signal.
Assay [20] is described as follows: small-molecule microarray binders of probe aEGFR, primary screen, biochemical, biotinylated probe, 635/667 nm fluorescence (AID 1097).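 Further: probe is a biotinylated anti-EGFR antibody binding compounds printed on slides; score combines fluorescence near 667 nm and signal to noise of each spot.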 The conditions noted are these: higher = more signal.

Torsin-1A-interacting protein 2 (Homo sapiens), sequence (Q8NFQ8 whole entry, looked up): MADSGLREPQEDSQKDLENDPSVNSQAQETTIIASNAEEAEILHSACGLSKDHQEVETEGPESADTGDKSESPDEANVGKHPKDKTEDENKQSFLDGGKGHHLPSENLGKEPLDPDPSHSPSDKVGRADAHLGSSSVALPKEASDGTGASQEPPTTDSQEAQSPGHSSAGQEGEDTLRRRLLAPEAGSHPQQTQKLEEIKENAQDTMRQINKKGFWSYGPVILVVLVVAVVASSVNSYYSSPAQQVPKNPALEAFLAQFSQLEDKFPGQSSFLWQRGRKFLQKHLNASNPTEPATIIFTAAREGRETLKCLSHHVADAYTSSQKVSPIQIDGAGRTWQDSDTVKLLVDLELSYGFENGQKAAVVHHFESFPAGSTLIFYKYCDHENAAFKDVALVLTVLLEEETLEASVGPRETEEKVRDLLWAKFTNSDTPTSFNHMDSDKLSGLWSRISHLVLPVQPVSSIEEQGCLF
Neurogenic locus notch homolog protein 3 (Homo sapiens), sequence (Q9UM47 whole entry, looked up): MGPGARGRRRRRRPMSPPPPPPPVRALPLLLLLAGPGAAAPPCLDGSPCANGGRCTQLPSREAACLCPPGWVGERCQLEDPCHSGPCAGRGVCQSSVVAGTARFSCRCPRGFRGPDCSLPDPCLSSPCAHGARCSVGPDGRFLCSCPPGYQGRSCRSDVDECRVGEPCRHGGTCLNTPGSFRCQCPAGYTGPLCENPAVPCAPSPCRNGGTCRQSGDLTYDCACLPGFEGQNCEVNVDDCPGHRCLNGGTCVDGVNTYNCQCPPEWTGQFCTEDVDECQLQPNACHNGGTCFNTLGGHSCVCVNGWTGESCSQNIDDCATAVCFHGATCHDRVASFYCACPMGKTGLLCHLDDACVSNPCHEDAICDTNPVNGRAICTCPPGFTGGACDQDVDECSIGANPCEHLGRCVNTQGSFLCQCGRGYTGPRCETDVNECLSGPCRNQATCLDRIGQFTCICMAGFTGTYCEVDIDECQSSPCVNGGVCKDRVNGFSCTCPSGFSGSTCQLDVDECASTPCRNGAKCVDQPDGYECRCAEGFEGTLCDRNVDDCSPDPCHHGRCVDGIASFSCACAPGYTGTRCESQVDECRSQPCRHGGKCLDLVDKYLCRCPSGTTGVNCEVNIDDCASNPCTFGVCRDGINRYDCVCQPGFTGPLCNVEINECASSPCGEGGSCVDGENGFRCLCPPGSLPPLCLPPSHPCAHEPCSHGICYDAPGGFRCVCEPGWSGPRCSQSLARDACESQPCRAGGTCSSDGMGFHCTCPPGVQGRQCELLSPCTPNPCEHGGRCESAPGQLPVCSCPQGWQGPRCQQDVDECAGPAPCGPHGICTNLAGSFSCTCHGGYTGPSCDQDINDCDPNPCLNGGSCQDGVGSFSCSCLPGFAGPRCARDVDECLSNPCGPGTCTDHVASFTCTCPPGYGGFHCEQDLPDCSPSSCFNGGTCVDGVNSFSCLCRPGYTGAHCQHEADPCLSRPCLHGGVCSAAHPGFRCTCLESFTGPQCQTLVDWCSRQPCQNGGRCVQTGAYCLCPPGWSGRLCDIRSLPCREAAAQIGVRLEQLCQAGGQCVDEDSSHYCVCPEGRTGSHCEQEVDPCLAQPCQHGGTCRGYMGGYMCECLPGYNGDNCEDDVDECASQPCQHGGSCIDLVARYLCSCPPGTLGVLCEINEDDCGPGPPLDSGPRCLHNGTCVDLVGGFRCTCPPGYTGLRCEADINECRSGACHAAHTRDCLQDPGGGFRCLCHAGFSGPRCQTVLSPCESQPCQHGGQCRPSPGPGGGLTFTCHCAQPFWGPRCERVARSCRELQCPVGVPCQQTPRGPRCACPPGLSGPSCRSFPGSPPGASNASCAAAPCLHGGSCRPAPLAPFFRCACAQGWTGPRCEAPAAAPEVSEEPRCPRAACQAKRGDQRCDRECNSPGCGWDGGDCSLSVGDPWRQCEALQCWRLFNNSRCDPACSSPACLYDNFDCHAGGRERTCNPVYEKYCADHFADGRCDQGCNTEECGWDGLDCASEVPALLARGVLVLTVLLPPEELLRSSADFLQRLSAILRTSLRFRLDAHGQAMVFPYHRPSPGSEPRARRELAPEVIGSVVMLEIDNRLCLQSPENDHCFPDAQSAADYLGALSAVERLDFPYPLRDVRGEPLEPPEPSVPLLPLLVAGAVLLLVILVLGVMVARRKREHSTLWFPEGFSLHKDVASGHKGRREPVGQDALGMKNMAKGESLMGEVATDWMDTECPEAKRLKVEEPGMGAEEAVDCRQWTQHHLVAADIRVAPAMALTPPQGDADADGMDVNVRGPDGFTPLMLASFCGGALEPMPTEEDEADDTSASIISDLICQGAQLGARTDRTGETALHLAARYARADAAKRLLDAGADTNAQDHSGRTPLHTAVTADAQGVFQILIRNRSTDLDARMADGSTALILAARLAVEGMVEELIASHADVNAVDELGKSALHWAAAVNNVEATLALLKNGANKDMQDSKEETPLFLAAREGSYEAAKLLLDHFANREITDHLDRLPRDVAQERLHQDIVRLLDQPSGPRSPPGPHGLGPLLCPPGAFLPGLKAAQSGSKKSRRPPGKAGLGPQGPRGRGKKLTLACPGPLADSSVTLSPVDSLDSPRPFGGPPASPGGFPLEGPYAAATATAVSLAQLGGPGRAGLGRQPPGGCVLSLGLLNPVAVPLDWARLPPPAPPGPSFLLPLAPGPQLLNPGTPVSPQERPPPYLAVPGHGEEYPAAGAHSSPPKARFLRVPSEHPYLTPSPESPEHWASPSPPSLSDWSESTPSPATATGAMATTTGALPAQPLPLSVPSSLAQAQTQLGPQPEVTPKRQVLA
Pro-neuregulin-1, membrane-bound isoform (Homo sapiens), sequence (Q02297 whole entry, looked up, the tested form may be a part, canonical isoform): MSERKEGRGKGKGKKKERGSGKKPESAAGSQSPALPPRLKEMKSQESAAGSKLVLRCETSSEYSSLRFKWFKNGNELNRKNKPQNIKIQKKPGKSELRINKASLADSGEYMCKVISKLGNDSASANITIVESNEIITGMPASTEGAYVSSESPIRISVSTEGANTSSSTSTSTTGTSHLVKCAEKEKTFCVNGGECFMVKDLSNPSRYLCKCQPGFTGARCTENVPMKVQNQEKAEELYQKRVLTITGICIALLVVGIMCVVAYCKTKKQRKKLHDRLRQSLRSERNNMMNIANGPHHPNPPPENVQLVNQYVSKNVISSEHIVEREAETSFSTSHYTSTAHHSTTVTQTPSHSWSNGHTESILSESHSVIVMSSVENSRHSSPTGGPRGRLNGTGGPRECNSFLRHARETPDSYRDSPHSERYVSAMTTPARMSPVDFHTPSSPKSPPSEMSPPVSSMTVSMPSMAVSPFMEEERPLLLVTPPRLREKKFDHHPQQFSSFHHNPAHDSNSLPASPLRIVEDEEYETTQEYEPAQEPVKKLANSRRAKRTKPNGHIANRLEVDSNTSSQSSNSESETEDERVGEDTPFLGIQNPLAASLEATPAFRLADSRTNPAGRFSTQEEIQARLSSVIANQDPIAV

Turning to `CC(C)C(CO)N1C(=O)[C@@H]2[C@H]3C(=O)OCC=C[C@H]3OC23C=CCN(c2ccc4ccccc4c2)C(=O)[C@@H]13` (stereo not given in full), the composite z-score was 0.316 in assay [1]; -0.377 in [2]; -0.169 in assay [3]; -0.134 in assay [4]; -1.13 in assay [5]; 0.187 in assay [6]. Moreover, the composite z-score is -0.111 in assay [7]; -0.527 in assay [9]; 0.0373 in assay [10]; -0.382 in assay [11]; 0.607 in assay [15]; -0.192 in [17]. Besides, the composite z-score in assay [18] is -1.21; in [19], -0.319; in assay [20] it was -0.127. Besides, the z-score in assay [8] was 0.125 (inactive); in [12], 0.523 (inactive); in [13] it was -0.494 (inactive); in assay [14], 1.17 (inactive); in assay [16] it was 0.0732 (inactive).
As to `CCCNC(=O)[C@@]1(c2ccc([N+](=O)[O-])cc2)CC(=O)N(CC23CC4CC(CC(C4)C2)C3)[C@@H]1c1ccc(CO)cc1I`, the composite z-score in assay [1] is 0.188; in [2], 0.388; in assay [3] it was -0.0644; in assay [4], 0.0889; in assay [5] it was 0.906; in assay [6], 0.133. Besides, the composite z-score in assay [7] was determined as 1.01; in assay [9], 0.171; in assay [10], 0.31; in assay [11], 1.14; in assay [15], 1.53; in assay [17], 0.0962. Also, the composite z-score in assay [18] was determined as 0.367; in assay [19], 0.243; in [20], 0.141. Besides, the z-score in [8] was -2.05 (inactive); in assay [12] it was 0.804 (inactive); in assay [13], 1 (inactive); in [14] it was 5.52 (inactive); in assay [16] it was 0.136 (inactive).
Regarding `O=C1O[C@H](c2ccccc2)[C@H](c2ccccc2)N2[C@H]1[C@@H](C(=O)N1CCCCCCC1)[C@]1(C(=O)Nc3ccc(C#CC4=CCCCC4)cc31)[C@H]2c1ccc(O)cc1`, the composite z-score in assay [1] turned out to be 3.8; in assay [2] it was 2.87; in assay [3], 1.05; in assay [4] it was 1.46; in assay [5], 1.84; in [6], 2.87. Besides, the composite z-score was 1.54 in assay [7]; 3.41 in [9]; 2.58 in assay [10]; 1.56 in assay [11]; 5.19 in [15]; 1.91 in assay [17]. Also, the composite z-score in [18] was 2.3; in assay [19], 1.02; in assay [20], 1.47. For the same compound, the z-score in assay [8] is 0.805 (inactive); in assay [12], -0.177 (inactive); in assay [13] it was 0.218 (inactive); in assay [14], 0.791 (inactive); in [16], 1.26 (inactive).
Consider `CN1C(=O)C2C(C1=O)C1C=C(c3ccc(CO)cc3)C2C(C2CC2)N1Cc1sc2ccccc2c1Cl` (stereo not given), for which the composite z-score in [1] was found to be 0.0497; in assay [2] it was 1.17; in [3], 0.0311; in [4], 1.02; in assay [5], 1.68; in assay [6], 1.41. Moreover, the composite z-score is 0.866 in assay [7]; 0.391 in [9]; 0.2 in assay [10]; 1.55 in assay [11]; 3.33 in [15]; 0.252 in assay [17]. Moreover, the results for the composite z-score in assay [18], in assay [19] and in [20] were 0.411, 1.03 and 0.0651, respectively. Besides, the z-score in [8] is -2.04 (inactive); in assay [12], 0.654 (inactive); in assay [13], -3 (inactive); in assay [14], 1.42 (inactive); in assay [16] it was 0.204 (inactive).
`[N-]=[N+]=NCc1ccccc1[C@@H]1OC(c2ccc(OCCCO)cc2)=N[C@]1(Cc1ccccc1N=[N+]=[N-])C(N)=O`: the composite z-score in [1] is 0.209; in assay [2], -0.523; in assay [3] it was -0.156; in assay [4] it was 0.385; in [5], 1.66; in assay [6], 2.08. The composite z-score in [7] was 1.27; in assay [9], 1.25; in [10], -0.0994; in assay [11] it was 1.55; in assay [15], 3.29; in [17] it was 0.361. In addition, the composite z-score in [18] came to 0.37; in assay [19], 1.04; in assay [20], 0.171. The z-score in assay [8] is 0.722 (inactive); in [12], -0.0556 (inactive); in assay [13], -1.33 (inactive); in assay [14], -0.91 (inactive); in assay [16], 0.43 (inactive).
